Source: PubChem BioAssay
Results filed as inconclusive are left out. Calls of active or inactive are those of the source.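 How the source made its calls, unless noted: active means inhibition above 54%, about 3 SD of non-fluorescent compounds; inactive means the rest.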 Square brackets hold non-standard residues; d marks the D form. Peptide text beside a SMILES is read from it. ξ: configuration not given here. ξV = CC(C)C(N)C(=O)O

Experiments:
[1] = yeast TOR pathway RPL19A-GFP modulators, primary screen, cell-based, S. cerevisiae, multiplex flow cytometry (AID 1862; in the data active means percent of DMSO control GFP below about 86%;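 further: lower values mimic rapamycin by blocking the RPL19A rise seen in DMSO cells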); details: S. cerevisiae RPL19A-GFP strain, flow cytometry fluorescence, 3 h; at 10 µM; stronger effect = lower value
[2] = modulators of MEP2-GFP levels in yeast, primary screen, S. cerevisiae, multiplex flow cytometry (AID 1867;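 active means GFP response, as percent of the DMSO control, above the screen-wide mean plus 3 SD, about 139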;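 further: median GFP channel fluorescence of barcode-gated MEP2-GFP cells measured by flow cytometry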); details: S. cerevisiae MEP2-GFP strain, 3 h, at 10 µM, stronger effect = higher value, 100% means same as DMSO wells
[3] = modulators of CIT2-GFP expression in yeast, primary screen, S. cerevisiae, GFP fusion, multiplex flow cytometry (AID 1870;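 active means percent response above a set limit, the screen-wide mean plus 3 SD, cut at about 130% in these data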;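 further: barcoded CIT2-GFP strain pooled with four other GFP strains with rapamycin as positive control; median GFP fluorescence per well over plate mean of DMSO wells so 100% = DMSO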); details: 3 h, at 10 µM, stronger effect = higher value
[4] = modulators of LAP4-GFP expression in yeast, primary screen, S. cerevisiae, multiplex flow cytometry (AID 1873;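 active means GFP signal, as percent of the solvent control, above the screen mean plus 3 SD, about 149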); details: 3 h, at 10 µM, stronger effect = higher value
[5] = modulators of AGP1-GFP expression in yeast TOR pathway, primary screen, cell-based, multiplex flow cytometry, S. cerevisiae (AID 1887;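 active means GFP signal above the screen-wide mean plus 3 SD, that is over about 124.5% of the solvent control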;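 further: AGP1-GFP fusion strain of S. cerevisiae within a five-strain barcoded multiplex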); details: 3 h, at 10 µM, stronger effect = higher value
[6] = inhibitors of CD8+ T cell-vesicle binding, pilot screen, LFA-1/ICAM-1 modulator project, MLPCN validation set, flow cytometry (AID 2523;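 active means response below a set limit, under 55% cells CD8-positive and vesicle-bound, and CD8 cells' 90th-percentile brightness under 279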;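 on vesicle binding response: mean PE anti-B7-1 fluorescence of CD8+ cells relative to row control; 100% = QL9-loaded vesicles with DMSO vehicle in the same plate row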); details: 2C mouse CD8+ T cells, at 7 µM, stronger effect = lower value; double positive events: measured here: CD8+/vesicle+ event percentage
[7] = target: Integrin beta-1 (Homo sapiens) + Integrin alpha-4 (Homo sapiens) (UniProt P13612+P05556); assay: inhibition of HUTS-21 binding to VLA-4, pilot screen, VLA-4 allosteric modulator project, U937 cells, HUTS-21 mAb, flow cytometry, validation set (AID 2674;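 active means inhibition above 50%, about 3 SD of the validation set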;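 further: antibody binding induced by the VLA-4 ligand LDV present at three times its Kd; 0% = LDV ligand with antibody and no compound and 100% = antibody without LDV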); details: HUTS-21 LIBS mAb binding, at 6.7 µM, stronger effect = higher value, binding induced by LDV ligand
[8] = superoxide lowering in aged yeast cells, pilot screen, validation compound set (AID 2706;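 active means superoxide response below 65% of plate, a cut near 3 SD across the whole screen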;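 further: yeast exposed to compound for one week at 30 degrees C before staining; 100% = mean of all compound wells on the same plate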); details: S. cerevisiae aging, superoxide DHE fluorescence; at 10 µM; stronger effect = lower value
[9] = target: Beta-adrenergic receptor kinase 1 (Homo sapiens) (UniProt P25098); assay: GRK2 binders displacing RNA aptamer, biochemical, validation, human GRK2, bead flow cytometry (AID 488806;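 active means aptamer binding inhibition above 30%, about 3 SD of noise from non-fluorescent compounds; inactive means inhibition at or below 30%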); details: bead-bound GRK2, FAM-aptamer displacement, at 10 µM, stronger effect = higher value
[10] = target: Beta-2 adrenergic receptor (Homo sapiens) (UniProt P07550); assay: beta2AR agonists driving receptor internalization, pilot screen, cell-based, FAP fluorogen, flow cytometry, validation set (AID 504459;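 active means percent response above 42, roughly 3 SD of non-fluorescent test compounds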;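 further: agonist-driven loss of surface beta2AR via internalization measured by FAP dye flow cytometry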); details: Am2.2-beta2AR cells, FAP surface receptor flow cytometry; at 10 µM; stronger effect = higher value
[11] = target: AP-2 complex subunit beta (Homo sapiens) (UniProt P63010); assay: inhibitors of arrestin peptide binding to AP2, pilot screen, biochemical, validation set, GST-AP2 beads, flow cytometry (AID 504541); details: FITC arrestin peptide, at 10 µM, stronger effect = higher value, AP2 beta2 appendage fragment, R879A mutant;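 further: AP2 carries R879A mutation and is captured from E. coli lysate; bead-bound FITC arrestin peptide fluorescence measuring arrestin peptide binding to AP2; 0% = DMSO wells and 100% = excess unlabeled arrestin peptide control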
[12] = yeast V-ATPase proton transport modulators, S. cerevisiae, pHLuorin, HTS validation (AID 504600; in the data active means response above about 15%;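 further: plate controls were DMSO for no effect and reference compound for full effect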); details: S. cerevisiae pHLuorin cytosolic pH, at 10 µM, stronger effect = higher value
[13] = system: anti-desmoglein-3 scFv antibody binding to human DSG3; assay: inhibitors of anti-DSG3 scFv binding to DSG3, pilot screen, biochemical, validation compound set, bead-based, flow cytometry (AID 588368;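 active means binding below the plate cutoff, the plate median minus 3 SD, with a reading above zero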;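 further: signal is the median channel fluorescence of bead-bound GFP antibody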); details: Protein G beads, DSG3-Fc, scFv-GFP binding, at 10 µM, stronger effect = lower value
[14] = inhibitors of fungal efflux pumps CDR1, CDR2, MDR1, pilot screen, validation compound set, multiplex, phenotypic (AID 588506;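 active means efflux inhibition above 0.42, the validation set average plus 4 SD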;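 further: Nile Red retained in cells so higher fluorescence means more efflux inhibition; 0 = negative control wells and 1 = enniatin B 25 µM full block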); details: S. cerevisiae pump-expressing triplex, Nile Red efflux flow cytometry; at 10 µM; stronger effect = higher value; the pumps come from Candida albicans
[15] = target: ATP-binding cassette sub-family B member 6 (Homo sapiens) (UniProt Q9NP58); assay: ABCB6 transporter inhibitors, pilot screen, K562-ABCB6 cells, flow cytometry, validation set (AID 588550;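 active means inhibition above the screen-wide mean plus 3 SD, about 51%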;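 further: 0% = DMSO wells and 100% = benzethonium chloride 70 µM positive control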); details: K562-ABCB6 porphyrin accumulation, 1 h, at 10 µM, stronger effect = higher value
[16] = promoters of myeloid differentiation in arrested cells, primary screen, cell-based, GFP/MAC1 double positive, flow cytometry, validation set (AID 588685;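 active means differentiation response of at least 50%, scaled between solvent and reference control, from cells with both markers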;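 further: compound exposure lasts four days before antibody staining and flow analysis; 0% = DMSO wells and 100% = 5 µM fulvestrant positive control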); details: ER-HoxA9 marrow cells, stronger effect = higher value, normalized: vehicle 0, fulvestrant 100

Chain of AP-2 complex subunit beta (Homo sapiens) (P63010 whole entry, looked up, the tested form may be a part, one chain of several): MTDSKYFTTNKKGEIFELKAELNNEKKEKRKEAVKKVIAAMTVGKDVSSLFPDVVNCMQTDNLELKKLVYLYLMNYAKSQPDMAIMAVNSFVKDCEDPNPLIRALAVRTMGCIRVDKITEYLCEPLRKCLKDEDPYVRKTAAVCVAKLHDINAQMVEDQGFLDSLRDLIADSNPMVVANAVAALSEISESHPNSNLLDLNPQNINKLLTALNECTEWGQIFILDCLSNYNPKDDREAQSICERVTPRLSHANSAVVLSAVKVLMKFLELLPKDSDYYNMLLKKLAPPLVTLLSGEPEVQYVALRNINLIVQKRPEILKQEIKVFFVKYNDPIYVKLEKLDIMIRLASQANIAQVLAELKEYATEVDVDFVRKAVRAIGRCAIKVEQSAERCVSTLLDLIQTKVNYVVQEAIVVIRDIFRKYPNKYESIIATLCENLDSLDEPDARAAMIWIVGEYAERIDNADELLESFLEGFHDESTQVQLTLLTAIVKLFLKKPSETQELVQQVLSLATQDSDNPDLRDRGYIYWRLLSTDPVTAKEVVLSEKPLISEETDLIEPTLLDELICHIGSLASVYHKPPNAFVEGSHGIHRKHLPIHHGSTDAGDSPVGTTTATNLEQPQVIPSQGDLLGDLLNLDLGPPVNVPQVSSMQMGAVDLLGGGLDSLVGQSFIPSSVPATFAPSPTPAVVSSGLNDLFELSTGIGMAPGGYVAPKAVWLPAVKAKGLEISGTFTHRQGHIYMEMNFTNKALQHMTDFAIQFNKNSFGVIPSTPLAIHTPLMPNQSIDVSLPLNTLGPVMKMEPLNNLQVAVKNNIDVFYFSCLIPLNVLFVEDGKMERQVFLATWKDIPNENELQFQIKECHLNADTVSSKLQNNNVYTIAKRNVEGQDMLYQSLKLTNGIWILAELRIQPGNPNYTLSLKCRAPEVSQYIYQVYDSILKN
Chain of Beta-2 adrenergic receptor (Homo sapiens) (P07550 whole entry, looked up, the tested form may be a part): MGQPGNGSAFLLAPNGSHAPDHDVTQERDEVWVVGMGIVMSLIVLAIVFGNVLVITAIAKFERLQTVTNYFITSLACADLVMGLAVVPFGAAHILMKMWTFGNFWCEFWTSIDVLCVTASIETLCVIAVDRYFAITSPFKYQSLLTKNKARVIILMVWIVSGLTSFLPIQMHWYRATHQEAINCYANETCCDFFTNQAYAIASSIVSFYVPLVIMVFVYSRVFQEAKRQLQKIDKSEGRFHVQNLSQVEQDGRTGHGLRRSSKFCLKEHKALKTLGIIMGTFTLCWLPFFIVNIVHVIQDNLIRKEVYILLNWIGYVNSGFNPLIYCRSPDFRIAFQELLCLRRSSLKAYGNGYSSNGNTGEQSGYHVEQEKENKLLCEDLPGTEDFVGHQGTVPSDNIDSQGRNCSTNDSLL
Chain of Integrin beta-1 (Homo sapiens) + Integrin alpha-4 (Homo sapiens) (P05556 whole entry, looked up): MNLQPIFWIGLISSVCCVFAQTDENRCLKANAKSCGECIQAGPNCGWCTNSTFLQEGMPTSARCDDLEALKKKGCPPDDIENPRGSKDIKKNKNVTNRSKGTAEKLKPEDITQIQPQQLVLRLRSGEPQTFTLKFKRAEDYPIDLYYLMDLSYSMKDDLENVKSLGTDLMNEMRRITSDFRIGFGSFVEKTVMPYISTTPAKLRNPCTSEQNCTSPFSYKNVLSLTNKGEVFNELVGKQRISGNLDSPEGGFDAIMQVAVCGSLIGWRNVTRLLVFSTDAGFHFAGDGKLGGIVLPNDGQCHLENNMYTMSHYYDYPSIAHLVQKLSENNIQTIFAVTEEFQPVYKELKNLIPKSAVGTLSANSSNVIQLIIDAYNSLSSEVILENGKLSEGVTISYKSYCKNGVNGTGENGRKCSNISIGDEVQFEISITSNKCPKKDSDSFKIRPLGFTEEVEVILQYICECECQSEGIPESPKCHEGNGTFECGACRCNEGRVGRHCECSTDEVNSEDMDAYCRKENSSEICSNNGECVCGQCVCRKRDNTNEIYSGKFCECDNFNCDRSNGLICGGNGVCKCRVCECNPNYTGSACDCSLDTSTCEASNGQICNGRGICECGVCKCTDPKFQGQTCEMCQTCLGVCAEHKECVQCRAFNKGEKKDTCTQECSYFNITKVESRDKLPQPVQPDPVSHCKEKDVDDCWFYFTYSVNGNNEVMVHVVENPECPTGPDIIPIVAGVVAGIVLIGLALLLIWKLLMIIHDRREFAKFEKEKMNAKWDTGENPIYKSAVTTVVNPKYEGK
Chain of Integrin beta-1 (Homo sapiens) + Integrin alpha-4 (Homo sapiens) (P13612 whole entry, looked up): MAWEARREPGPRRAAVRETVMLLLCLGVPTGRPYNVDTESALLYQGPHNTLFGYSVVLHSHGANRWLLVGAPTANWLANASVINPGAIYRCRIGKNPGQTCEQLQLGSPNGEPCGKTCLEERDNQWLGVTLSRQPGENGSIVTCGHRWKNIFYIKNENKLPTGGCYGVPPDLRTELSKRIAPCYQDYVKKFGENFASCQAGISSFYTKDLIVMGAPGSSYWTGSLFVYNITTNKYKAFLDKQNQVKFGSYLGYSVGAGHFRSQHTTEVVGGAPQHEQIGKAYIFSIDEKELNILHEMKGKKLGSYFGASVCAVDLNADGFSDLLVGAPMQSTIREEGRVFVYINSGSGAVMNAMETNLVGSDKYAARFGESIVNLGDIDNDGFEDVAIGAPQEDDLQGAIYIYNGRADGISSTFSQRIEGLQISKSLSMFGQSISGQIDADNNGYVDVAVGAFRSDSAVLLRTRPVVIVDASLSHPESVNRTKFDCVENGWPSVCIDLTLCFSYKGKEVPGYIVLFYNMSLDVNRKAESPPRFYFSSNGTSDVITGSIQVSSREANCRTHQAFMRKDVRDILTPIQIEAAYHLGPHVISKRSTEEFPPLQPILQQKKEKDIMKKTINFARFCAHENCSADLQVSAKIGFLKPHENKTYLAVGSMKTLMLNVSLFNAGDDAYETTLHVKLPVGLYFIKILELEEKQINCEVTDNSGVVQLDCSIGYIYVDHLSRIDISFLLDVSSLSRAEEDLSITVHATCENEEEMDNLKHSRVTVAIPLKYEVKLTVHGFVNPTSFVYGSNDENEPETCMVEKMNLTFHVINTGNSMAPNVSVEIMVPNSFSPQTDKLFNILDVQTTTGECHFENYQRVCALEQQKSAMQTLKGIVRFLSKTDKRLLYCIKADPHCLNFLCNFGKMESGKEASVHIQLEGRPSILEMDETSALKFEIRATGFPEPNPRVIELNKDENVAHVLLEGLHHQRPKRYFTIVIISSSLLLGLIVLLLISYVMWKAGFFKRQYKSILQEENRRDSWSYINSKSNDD
Chain of Beta-adrenergic receptor kinase 1 (Homo sapiens) (P25098 whole entry, looked up): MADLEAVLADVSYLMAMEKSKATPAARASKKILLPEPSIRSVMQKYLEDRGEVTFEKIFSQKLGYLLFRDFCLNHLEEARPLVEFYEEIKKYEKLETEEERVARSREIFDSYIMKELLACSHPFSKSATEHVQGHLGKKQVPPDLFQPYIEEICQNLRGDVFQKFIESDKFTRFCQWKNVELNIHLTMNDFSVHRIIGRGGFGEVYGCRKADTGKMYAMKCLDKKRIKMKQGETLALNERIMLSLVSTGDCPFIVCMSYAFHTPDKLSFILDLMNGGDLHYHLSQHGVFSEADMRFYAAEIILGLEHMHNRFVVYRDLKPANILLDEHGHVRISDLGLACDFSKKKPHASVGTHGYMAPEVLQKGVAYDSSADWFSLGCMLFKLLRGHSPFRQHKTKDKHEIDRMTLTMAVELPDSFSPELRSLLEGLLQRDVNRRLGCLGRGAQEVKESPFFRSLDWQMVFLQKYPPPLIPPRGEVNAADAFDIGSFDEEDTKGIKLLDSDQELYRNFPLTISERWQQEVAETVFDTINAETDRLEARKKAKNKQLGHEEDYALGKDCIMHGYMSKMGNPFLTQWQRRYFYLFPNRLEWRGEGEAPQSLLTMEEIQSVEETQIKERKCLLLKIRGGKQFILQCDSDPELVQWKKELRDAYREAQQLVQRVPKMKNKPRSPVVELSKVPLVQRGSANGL
Chain of ATP-binding cassette sub-family B member 6 (Homo sapiens) (Q9NP58 whole entry, looked up): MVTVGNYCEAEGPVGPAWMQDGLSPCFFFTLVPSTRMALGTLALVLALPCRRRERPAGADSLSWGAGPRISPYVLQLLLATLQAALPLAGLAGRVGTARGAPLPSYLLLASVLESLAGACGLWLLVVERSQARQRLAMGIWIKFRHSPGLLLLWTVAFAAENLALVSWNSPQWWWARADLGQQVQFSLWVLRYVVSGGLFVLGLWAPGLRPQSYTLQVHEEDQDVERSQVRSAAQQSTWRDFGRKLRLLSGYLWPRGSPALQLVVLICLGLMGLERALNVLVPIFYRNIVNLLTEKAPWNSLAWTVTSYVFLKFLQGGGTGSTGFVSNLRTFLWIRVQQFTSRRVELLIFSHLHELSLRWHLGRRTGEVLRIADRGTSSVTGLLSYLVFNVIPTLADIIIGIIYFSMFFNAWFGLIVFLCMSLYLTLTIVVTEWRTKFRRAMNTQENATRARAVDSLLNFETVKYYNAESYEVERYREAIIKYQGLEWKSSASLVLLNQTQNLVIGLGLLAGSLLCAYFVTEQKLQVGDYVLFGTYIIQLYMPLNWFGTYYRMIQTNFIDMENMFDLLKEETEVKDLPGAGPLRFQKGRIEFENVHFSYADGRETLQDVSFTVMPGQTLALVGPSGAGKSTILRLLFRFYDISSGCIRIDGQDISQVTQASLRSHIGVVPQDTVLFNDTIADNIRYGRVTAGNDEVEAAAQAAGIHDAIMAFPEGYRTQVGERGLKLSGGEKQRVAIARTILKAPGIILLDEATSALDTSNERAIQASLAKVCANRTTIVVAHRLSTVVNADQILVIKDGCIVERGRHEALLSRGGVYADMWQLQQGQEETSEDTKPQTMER

O=C(c1cc2cc(Br)ccc2o1)N1CCCC1
56.9%: double positive events [6]
inactive: percent of DMSO control GFP [1] 101% | GFP response vs DMSO [2] 106% | percent response of DMSO control [3] 97.6% | GFP response vs DMSO [4] 139% | GFP response, % of DMSO [5] 99.4% | vesicle binding response [6] 146% | inhibition [7] -5.11% | superoxide response (% of plate) [8] 93.6% | aptamer binding inhibition [9] 0% | response [10] -10.4% | inhibition [11] -6.7% | response [12] 0.97% | binding (% of control) [13] 103% | efflux inhibition (fraction of control) [14] -0.07 | inhibition [15] 9% | differentiation response [16] -3.11%

CN1CCN(C2=Nc3ccccc3Oc3ccc(Cl)cc32)CC1
inactive: percent of DMSO control GFP [1] 101% | GFP response vs DMSO [2] 115% | percent response of DMSO control [3] 111% | GFP response vs DMSO [4] 79.8% | GFP response, % of DMSO [5] 100% | vesicle binding response [6] 223% | inhibition [7] 4.52% | superoxide response (% of plate) [8] 112% | aptamer binding inhibition [9] -9% | response [10] -6.79% | inhibition [11] -13.5% | response [12] 0.86% | binding (% of control) [13] 109% | efflux inhibition (fraction of control) [14] 0.19 | inhibition [15] 14% | differentiation response [16] -0.82%
61.6%: double positive events [6]

CC(=O)NC(C(=O)NCC(N)=O)C(C)C (stereo not given) (Ac-[ξV]-Gly-NH2)
inactive: percent of DMSO control GFP [1] 104% | GFP response vs DMSO [2] 93% | percent response of DMSO control [3] 111% | GFP response vs DMSO [4] 95.3% | GFP response, % of DMSO [5] 97.3% | vesicle binding response [6] 195% | inhibition [7] -7.72% | superoxide response (% of plate) [8] 93.7% | aptamer binding inhibition [9] -2% | response [10] -7.22% | inhibition [11] -9.46% | response [12] 0.49% | binding (% of control) [13] 96.9% | efflux inhibition (fraction of control) [14] -0.2 | inhibition [15] 0% | differentiation response [16] 13.9%
65.3%: double positive events [6]

O=C1C(O)CC2c3ccccc3CC3(CCCC3)N12 (stereo not given)
active: response [10] 48%
inactive: percent of DMSO control GFP [1] 100% | GFP response vs DMSO [2] 104% | percent response of DMSO control [3] 105% | GFP response vs DMSO [4] 114% | GFP response, % of DMSO [5] 100% | vesicle binding response [6] 247% | inhibition [7] -0.43% | superoxide response (% of plate) [8] 106% | aptamer binding inhibition [9] 1% | inhibition [11] -6.78% | response [12] 0.88% | binding (% of control) [13] 99.9% | efflux inhibition (fraction of control) [14] 0.08 | inhibition [15] -110% | differentiation response [16] -18.4%
61.4%: double positive events [6]

CCCCOc1ccc(CC(=O)NO)cc1
48.1%: double positive events [6]
inactive: percent of DMSO control GFP [1] 87.8% | GFP response vs DMSO [2] 113% | percent response of DMSO control [3] 106% | GFP response vs DMSO [4] 75.9% | GFP response, % of DMSO [5] 75% | vesicle binding response [6] 214% | inhibition [7] -3.24% | superoxide response (% of plate) [8] 121% | aptamer binding inhibition [9] -2% | response [10] -26.1% | inhibition [11] 3.29% | response [12] 1.03% | binding (% of control) [13] 104% | efflux inhibition (fraction of control) [14] 0.09 | inhibition [15] 9% | differentiation response [16] 2.46%

COc1ccc(CC(=O)NCC2(c3ccc(OC)c(OC)c3)CCOCC2)cc1
54%: double positive events [6]
inactive: percent of DMSO control GFP [1] 103% | GFP response vs DMSO [2] 96.3% | percent response of DMSO control [3] 104% | GFP response vs DMSO [4] 82.8% | GFP response, % of DMSO [5] 89.7% | vesicle binding response [6] 175% | inhibition [7] 5.03% | superoxide response (% of plate) [8] 102% | aptamer binding inhibition [9] 8% | response [10] -10.1% | inhibition [11] -7.91% | response [12] 0.74% | binding (% of control) [13] 99.3% | efflux inhibition (fraction of control) [14] -0.35 | inhibition [15] -23% | differentiation response [16] -12%

c1ccc(Nc2cccc3c(Nc4ccccc4)cccc23)cc1
62%: double positive events [6]
inactive: percent of DMSO control GFP [1] 104% | GFP response vs DMSO [2] 107% | percent response of DMSO control [3] 105% | GFP response vs DMSO [4] 88.7% | GFP response, % of DMSO [5] 97.8% | vesicle binding response [6] 284% | inhibition [7] -28.5% | superoxide response (% of plate) [8] 98.3% | aptamer binding inhibition [9] 1% | response [10] 6.03% | inhibition [11] 21.9% | response [12] 0.51% | binding (% of control) [13] 91.6% | efflux inhibition (fraction of control) [14] 0.18 | inhibition [15] -26% | differentiation response [16] 14.9%

Cc1ccc2nc(C)c3c(c2c1)OC(C(C)(Cl)Br)C3 (stereo not given)
73%: double positive events [6]
inactive: percent of DMSO control GFP [1] 102% | GFP response vs DMSO [2] 102% | percent response of DMSO control [3] 111% | GFP response vs DMSO [4] 105% | GFP response, % of DMSO [5] 105% | vesicle binding response [6] 278% | inhibition [7] 6.4% | superoxide response (% of plate) [8] 94.8% | aptamer binding inhibition [9] 5% | response [10] 23.5% | inhibition [11] -1.65% | response [12] 6.53% | binding (% of control) [13] 98.4% | efflux inhibition (fraction of control) [14] 0.08 | inhibition [15] 1% | differentiation response [16] 15.2%

COC(=O)C1=CN(Cc2cccs2)C=C(C(=O)OC)C1c1cccc(Cl)c1
inactive: percent of DMSO control GFP [1] 103% | GFP response vs DMSO [2] 107% | percent response of DMSO control [3] 98.2% | GFP response vs DMSO [4] 92.3% | GFP response, % of DMSO [5] 97.2% | vesicle binding response [6] 186% | inhibition [7] 14% | superoxide response (% of plate) [8] 103% | aptamer binding inhibition [9] 5% | response [10] 9.92% | inhibition [11] 2.7% | response [12] -0.61% | binding (% of control) [13] 99.5% | efflux inhibition (fraction of control) [14] 0.26 | inhibition [15] 6% | differentiation response [16] 6.49%
61.5%: double positive events [6]

CC(=O)NC(Cc1c[nH]c2ccccc12)C(=O)N/N=C/c1ccccc1 (stereo not given)
inactive: percent of DMSO control GFP [1] 98.6% | GFP response vs DMSO [2] 108% | percent response of DMSO control [3] 104% | GFP response vs DMSO [4] 99.1% | GFP response, % of DMSO [5] 98.6% | vesicle binding response [6] 200% | inhibition [7] -15.8% | superoxide response (% of plate) [8] 98% | aptamer binding inhibition [9] -3% | response [10] -1.6% | response [12] -13.1% | binding (% of control) [13] 104% | efflux inhibition (fraction of control) [14] 0 | inhibition [15] -12% | differentiation response [16] -3.11%
62.8%: double positive events [6]
active: inhibition [11] 60.7%
